Data on eight compounds can be found in PubChem BioAssay (NCI).

The structures appear in SMILES notation. The panel holds about 83,000 compounds, 20% with a hit somewhere; the sample as a whole holds those more often.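 A percent growth of 40 corresponds to 60% growth inhibition; 0 means no net growth; -100 means all cells died. Active threshold: below 10.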 Values without a mark were called inactive. The source made the active and inactive calls.

What all share (assay): NCI-60 one-dose screen, 48 h (100 = growth as untreated, 0 = no growth, -100 = all killed)
For test [1], the system named is SK-MEL-2 melanoma. As to conditions: 10 µM unless noted.
Test [2] concerns EKVX NSCLC. As to conditions: 10 µM unless noted.
For test [3], the system named is SN12C renal. As to conditions: 10 µM unless noted.
Test [4] deals with UO-31 renal. As to conditions: 10 µM unless noted.
For test [5], the system named is TK-10 renal. As to conditions: 10 µM unless noted.
Test [6] has as its system ACHN renal. As to conditions: 10 µM unless noted.
Test [7] relates to A498 renal. As to conditions: 10 µM.
Test [8] relates to HL-60(TB) leukemia. As to conditions: 10 µM unless noted.
The test system of test [9] is CCRF-CEM leukemia. As to conditions: 10 µM unless noted.
Test [10] deals with MOLT-4 leukemia. As to conditions: 10 µM unless noted.
The subject of test [11] is SR leukemia. As to conditions: 10 µM unless noted.
The test system of test [12] is RPMI-8226 leukemia. As to conditions: 10 µM unless noted.
Test [13] relates to OVCAR-8 ovarian. As to conditions: 10 µM unless noted.
The subject of test [14] is OVCAR-5 ovarian. As to conditions: 10 µM unless noted.
Test [15] deals with OVCAR-4 ovarian. As to conditions: 10 µM unless noted.
Test [16] concerns SK-OV-3 ovarian. As to conditions: 10 µM unless noted.
For test [17], the system named is IGROV1 ovarian. As to conditions: 10 µM unless noted.
Test [18] concerns OVCAR-3 ovarian. As to conditions: 10 µM unless noted.
Test [19] deals with HS 578T breast. As to conditions: 10 µM unless noted.

Turning to `COC(=O)[C@@H](C)C[C@H](Cc1ccccc1)NC(=O)c1csc([C@@H](C[C@H](C(C)C)N(C)C(=O)[C@H](C)NC(=O)[C@H]2CCCN2C)OC(C)=O)n1`, the growth in test [1] is 43.8%; in test [2], 69.8%; in test [3] it was 64.8%; in test [4] it was 71.8%; in [5], 82.7%; in test [6], 68.6%. The growth is 53.4% in [7]; -21.2% (active) in test [8]; 18.7% in [9]; 42.6% in test [10]; 14.1% in test [11]; 9.55% (active) in test [12]. Besides, the growth is 58.3% in test [13]; 110% in [14]; 88.9% in [15]; 73.2% in [16]; 58.1% in test [17]; 17.9% in test [18]. Moreover, the growth in test [19] was 17.6%.

Regarding `CC1=C(CCCNS(C)(=O)=O)C2=C(C)C3(CC3)[C@@](C)(O)C(=O)C2=C1`, the growth was -44.7% (active) in [1]; 1.61% (active) in test [2]; 8.84% (active) in test [3]; -32.6% (active) in test [4]; -14.9% (active) in [5]; -23.6% (active) in test [6]. The growth was -43.2% (active) in [7]; 14% in test [8]; 90.9% in [9]; 90.2% in [10]; 92.8% in test [11]; 97% in test [12]. Besides, the growth is 6.9% (active) in test [13]; 2.82% (active) in test [14]; -12.1% (active) in test [15]; -18% (active) in test [16]; -2.43% (active) in test [17]; -12.7% (active) in test [18]. Moreover, in test [19], the growth was 57.9%.

Turning to `[Cl][Hg][c]1cc[c]([Hg][Cl])o1`, the growth was 57.9% in [1]; 20.5% in [2]; 34.9% in test [3]; 3.18% (active) in test [4]; 41.8% in test [5]; 3.3% (active) in test [6]. Further, the growth in test [7] was 109%; in [8] it was 22.5%; in test [9], 4.4% (active); in test [10], 14.3%; in [11], 6.25% (active); in test [12] it was 1.23% (active). The growth was 65.1% in test [13]; 122% in [14]; 79.6% in test [15]; 94.9% in test [16]; 15.9% in [17]; -1.69% (active) in test [18]. In test [19], the growth is 55.4%.

For the compound `Fc1ccc2c(c1)c(-c1nc(-c3c[nH]c4ncccc34)cs1)cn2CCCCN1CCCCC1`, the growth in test [1] was -76.7% (active); in [2], 23.3%; in [3], -84.4% (active); in test [4], -86.9% (active); in test [5] it was -86.1% (active); in test [6], -97.4% (active). The growth in test [7] was 63.2%; in test [8], -70% (active); in [9] it was -61.4% (active); in test [10], -67.7% (active); in test [11], -60.2% (active); in [12] it was -49.6% (active). In addition, the growth is -82.9% (active) in [13]; -68.2% (active) in [14]; -23.8% (active) in test [15]; -72.6% (active) in test [16]; -60.5% (active) in test [17]; -84.3% (active) in test [18]. For the same compound, the growth in test [19] was -28.6% (active).

With `CC(=O)O[C@H](C[C@H](C(C)C)N(C)C(=O)[C@@H](NC(=O)[C@H]1CCCCN1C)C(C)C)c1nc(C(=O)N[C@@H](Cc2ccccc2)C[C@H](C)C(=O)O)c(C)s1`, the growth in test [1] was 61.5%; in [2], 40.9%; in test [3], 34.6%; in test [4] it was 58.9%; in test [5], 36.9%; in test [6], 26.6%. For the same compound, the growth is -8.24% (active) in test [7]; -8.97% (active) in [8]; 10.8% in test [9]; 20.7% in [10]; 7.46% (active) in [11]; 25.1% in [12]. Also, the growth is 20.1% in test [13]; 31% in test [14]; 50.6% in [15]; 6.87% (active) in test [16]; 31.1% in test [17]; 12.5% in test [18].

On to `COC(=O)[C@@H](C)C[C@H](Cc1cn(C)c2ccccc12)NC(=O)c1csc([C@@H](C[C@H](C(C)C)N(C)C(=O)[C@@H](NC(=O)[C@H]2CCCCN2C)C(C)C)OC(C)=O)n1`, for which the growth in test [1] was 39%; in test [2], 46.4%; in [3], 23.5%; in [4] it was 34.1%; in test [5], 28.1%; in [6] it was 18.8%. The growth in [7] was -1.42% (active); in [8], -39.1% (active); in test [9], 10.8%; in test [10], 12.8%; in test [11], 13.2%; in test [12], 10.5%. Besides, the growth was 30.1% in test [13]; 48.7% in test [14]; 50.5% in test [15]; 26.8% in test [16]; 26.3% in test [17]; -11% (active) in [18]. In addition, the growth in test [19] is 22.7%.

`O=[N+]([O-])c1c(Br)sc(Br)c1[N+](=O)[O-]`: the growth in test [1] is -20.9% (active); in test [2], 72.5%; in test [3], 30%; in [4], -65.7% (active); in [5] it was -78.3% (active); in test [6], -56.4% (active). Further, the growth is 111% in [7]; -11.2% (active) in test [8]; -18.9% (active) in [9]; -3.6% (active) in test [10]; -5.81% (active) in test [11]; 16.7% in test [12]. Also, the growth in test [13] was 5.21% (active); in test [14] it was 76.3%; in test [15], 30.9%; in [16], 98.7%; in [17], 3.28% (active); in test [18], -62.4% (active).

Turning to `CC(=O)OC[C@]1(C)C=C2C(=O)[C@](C)(O)C3(CC3)C(C)=C2[C@H]1OC(=O)N(C)CCN(C)C(=O)OC(C)(C)C`, the growth in [1] is -74.3% (active); in test [2], -7.18% (active); in [3], 14.2%; in test [4], -48.5% (active); in [5], -8.19% (active); in test [6] it was -8.88% (active). Moreover, the growth was -10.8% (active) in test [7]; -37% (active) in [8]; 19.9% in test [9]; 10.5% in test [10]; 14% in test [11]; 32.9% in test [12]. Also, the growth was -12% (active) in test [13]; 3.2% (active) in test [14]; -2.23% (active) in test [15]; 1.41% (active) in test [16]; 1.75% (active) in [17]; -8.01% (active) in test [18]. The growth in [19] was 17.5%.
